FBPA Giardia inh – qHTS Assay for Inhibitors of Fructose-1,6-bisphosphate Aldolase from Giardia Lamblia; A8B2U2; purified Giardia FBPA; Potency, µM (top dose mostly 59.6 µM), most hits filed as inhibitors; 290,000 compounds, 0.71% hits; AID 2451, 2010; also: nearly all actives have a fitted effect of over 55% in size
Target sequence (A8B2U2 whole entry, looked up): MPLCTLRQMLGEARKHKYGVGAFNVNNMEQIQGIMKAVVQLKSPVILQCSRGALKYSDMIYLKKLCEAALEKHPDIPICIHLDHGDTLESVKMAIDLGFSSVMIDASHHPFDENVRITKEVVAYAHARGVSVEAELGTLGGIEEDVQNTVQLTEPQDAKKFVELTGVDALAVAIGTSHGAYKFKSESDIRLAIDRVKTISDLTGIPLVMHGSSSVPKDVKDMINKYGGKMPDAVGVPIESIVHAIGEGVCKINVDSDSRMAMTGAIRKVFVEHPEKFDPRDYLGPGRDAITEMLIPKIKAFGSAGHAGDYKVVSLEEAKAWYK
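Giardia FBPA (40 nM reagent) was preincubated 10 min at RT with compound (up to 57.5 uM final), then substrate plus GAPDH/TPI/NAD/arsenate coupling system with diaphorase/resazurin was added; resorufin fluorescence (525/598 nm) was read after 20 min.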
NS1 function inh – qHTS Assay for Inhibitors of Influenza NS1 Protein Function; 270,000 compounds, 0.4% hits; Potency, µM (highest dose often 46.1 µM); calls by dose curve; also: actives are rising curves; nearly all actives have a fitted effect of over 50% in size
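Recovery from NS1-induced slow growth read by OD600 in budding yeast switched to galactose assay medium (pH 6.0, -URA) at 1:100 dilution. Compound 23 nl per well; the matching strain lacking NS1 serves as control.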
Cycloheximide cs – Cycloheximide Counterscreen for Small Molecule Inhibitors of Shiga Toxin | cell reporter, cycloheximide protein synthesis inhibition counterscreen | max response, % | 300,000 compounds, 12% hits | AID 2314, 2010; in the data active = max response mostly above about 13%, no sharp cut-off; inactive = mostly below about 14%; also: read at 38.3 µM for the half of the compounds with a filed dose
Pf growth 48h – Primary qHTS for delayed death inhibitors of the malarial parasite plastid, 48 hour incubation; 310,000 compounds, 5.9% hits; Potency, µM (doses to about 28.7 µM), hits mostly inhibitors; P. falciparum luciferase growth in erythrocytes, 48 h; AID 504832, 2011
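First compound was added to culture medium, then infected red cells at 0.1% parasitemia and 2% hematocrit (final). After incubation at 37 C under 5% CO2, luciferase detection reagent was dispensed and light output recorded.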
Pf growth 96h – Primary qHTS for delayed death inhibitors of the malarial parasite plastid, 96 hour incubation | Potency, µM (series often up to 28.7 µM), actives largely listed as inhibitors | P. falciparum luciferase reporter growth, 96 h | 320,000 compounds, 6.9% hits | AID 504834, 2011
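Cell-based qHTS: luciferase-tagged P. falciparum in erythrocytes (2% hematocrit, 0.05% parasitemia final) incubated with compounds for 96 hours, 37 C, 5% CO2; luciferase detection reagent then added and luminescence measured.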
Shiga toxin inh – A qHTS for Small Molecule Inhibitors of Shiga Toxin; Vero cells, Shiga toxin protein synthesis inhibition reporter; inhibition, % at 38.7 µM; 290,000 compounds, 9.2% hits; AID 2315, 2010; in the data active = inhibition mostly above about 28%, no sharp cut-off; inactive = mostly below about 43%
Hits are given with their value; i = inactive; ? = inconclusive; nt = not tested or not shown; [ ] = another dose, or the depositor's remark. A selection: hits, their analogues and other compounds. The true share with any hit is near 21%. Unless noted, calls follow the shape of the dose curve; as a rule, active = well fitted curve in the direction sought with a large enough effect; inconclusive = small, poorly fitted or top-dose-only effect, or another doubt; inactive = no such curve, though single readings can be large; an effect the other way counts as inactive or inconclusive.

SMILES	FBPA Giardia inh	NS1 function inh	Cycloheximide cs	Pf growth 48h	Pf growth 96h	Shiga toxin inh
CN(C(=O)COC(=O)C1CCN(S(=O)(=O)c2ccc3c(c2)OCCO3)CC1)C1CCCCC1	nt	nt	nt	i	i	nt
Clc1ccc(/C=N\Nc2ccccc2)cc1	i	i	i	i	?	27.1
Cc1cc(=O)n2[nH]c(-c3ccsc3-n3c(C)ccc3C)cc2n1	?	i	i	i	6.57µM	i
COC(=O)C1=C(C)NC(C)=C(C(=O)OCCN2CCN(C(c3ccccc3)c3ccccc3)CC2)C1c1cccc([N+](=O)[O-])c1 (centres undefined)	nt	nt	nt	1.7µM	2.4µM	nt
COc1ccc(C(=O)Nc2ccc3c(c2)OCCO3)cc1Br	i	i	19	i	?	34
O=C(CNC(=O)c1ccccc1F)OCc1csc(-c2ccccc2)n1	i	i	18.1	i	i	i
N#Cc1c(NC(=O)/C=C/C(=O)O)sc2c1CCN(Cc1ccccc1)C2	i	i	i	i	10µM	i
COC(=O)c1c(NC(=O)CN2CCN(c3ccccc3)CC2)c2c(C)cccc2n1C	i	i	i	nt	5.86µM	i
Cc1cccc(NCc2ccccc2OCc2ccccc2F)c1	i	i	i	i	i	i
CC1C=CCC2C(=O)N(c3cccc(C(=O)N4CCN(c5ccc(F)cc5)CC4)c3)C(=O)C12 (centres undefined)	i	i	i	i	nt	i
COc1ccc(-c2ccc(SCC(=O)NCc3ccco3)nn2)cc1	i	i	17	i	i	57
O=C(CSC(=S)N1CCCCC1)N1N=CCC1c1ccccc1 (centres undefined)	i	i	71	i	nt	163
O=C(c1ccco1)N1CCN(c2ncnc3c(-c4ccccc4)nsc23)CC1	i	i	i	i	nt	i
COc1cc(/C=N/N2CCN(c3ccccc3OC)CC2)ccc1OC(C)=O	i	i	18.5	i	i	nt
Cc1cccc(NCc2nc3ccccc3n2Cc2ccccc2)c1	i	i	i	nt	?	i
CCCCC(=O)NC(c1ccco1)c1c(O)ccc2ccccc12 (centres undefined)	i	i	i	12µM	?	i
Cc1cc(-c2cc(C)c(O)c(C(C)(C)C)c2)cc(C(C)(C)C)c1O	nt	i	nt	nt	nt	nt
COc1ccc(Cl)cc1C(=O)O/N=C(\N)c1ccncc1	i	i	i	?	?	57.1
Cc1c(C(=O)N2CCCCC2)oc2ccc(S(=O)(=O)N3CC(C)CC(C)C3)cc12 (centres undefined)	i	i	i	?	12µM	i
COCCn1c(=NC(=O)CSCC(=O)N2CCOCC2)sc2ccccc21	nt	i	i	i	i	i
NC(=O)c1c(NC(=O)c2c(F)cccc2F)sc2c1CCN(Cc1ccccc1)C2	?	i	8.3	i	i	19
CSCC[C@H](NC(=O)[C@H](CC(C)C)NC(=O)CNC(=O)[C@H](Cc1ccccc1)NC(=O)[C@H](Cc1ccccc1)NC(=O)[C@H](CCC(N)=O)NC(=O)[C@H](CCC(N)=O)NC(=O)[C@@H]1CCCN1C(=O)[C@H](CCCCN)NC(=O)[C@@H]1CCCN1C(=O)[C@@H](N)CCCN=C(N)N)C(N)=O	i	nt	i	nt	nt	i
Cc1cccc(C)c1OCc1cc(C(=O)N2CCNC(=O)C2)no1	nt	i	24	i	?	i
O=C1N/C(=N\N=C\c2cccs2)SC1Cc1ccc(Cl)c(Cl)c1 (centres undefined)	i	nt	i	?	?	i
Cc1ccc(-c2nnc(SC(C)C(=O)NCC3CCCO3)nc2-c2ccc(C)cc2)cc1 (centres undefined)	nt	nt	nt	13µM	9.3µM	nt
SMILES	FBPA Giardia inh	NS1 function inh	Cycloheximide cs	Pf growth 48h	Pf growth 96h	Shiga toxin inh
O=C(NC1CCSc2ccccc21)c1cccc(S(=O)(=O)N2CCOCC2)c1 (centres undefined)	nt	nt	nt	i	i	nt
COc1ccc(CNC(=O)c2ccc(C)o2)cc1	i	i	13	i	i	i
COC(=O)C1=NN(C(=O)c2ccc(C)cc2)C(O)(c2ccc(Cl)cc2)C1 (centres undefined)	i	i	i	i	i	i
CCOc1ccc(CCNC(=O)COC(=O)c2ccc(OC(C)C)cc2)cc1OCC	nt	nt	nt	12µM	?	nt
O=C(CSc1nnc(Nc2ccccc2F)s1)Nc1cccc(S(=O)(=O)N2CCCCC2)c1	i	i	42	i	?	75
CN(CCCNC(=O)CCC(=O)N1CCOc2ccccc21)Cc1ccccc1	i	i	i	i	i	i
Cc1ccc(-n2nc3cc(C)c(N)cc3n2)cc1	?	i	53	i	nt	96
CN(CCNC(=O)c1ccc(N2CCCC2=O)cc1)CCc1ccccc1	i	i	i	?	8.3µM	i
Cc1ccc2nc(C3CCCCC3)[nH]c2c1	i	i	38.2	i	?	42.2
O=C(CCS(=O)(=O)c1ccccc1)NCc1ccccc1	nt	i	i	i	i	i
COc1ccc(NC(=O)CCCC(=O)NCCc2ccc(OC)c(OC)c2)cc1	i	i	i	?	?	i
C/C(=C\C[Si](C)(C)C)CCC=O	i	nt	nt	nt	nt	nt
CN(CC(=O)NCc1ccccc1)S(=O)(=O)c1ccc2c(c1)CCC(=O)N2	nt	i	i	i	i	i
O=C(Cn1c(O)c(/C=C2\C=Nc3ccc(Br)cc32)sc1=O)N1CCCC1	i	?	i	nt	11.7µM	i
S=C(NCCc1ccccc1)NCCc1ccccc1	i	i	51	i	i	57
O=C(N/N=C/c1ccc[nH]1)c1ccccc1O	?	i	37	i	?	40
CC(OC(=O)c1ccc(Br)o1)C(=O)Nc1ccc2c(c1)OCCO2 (centres undefined)	nt	nt	nt	i	i	nt
O=C(O)c1cc2[nH]c3c(c2cc1Cl)CCCC3	i	i	i	i	?	nt
CCOc1ccc2nc(NC(=O)C3CCCN(S(=O)(=O)c4cccs4)C3)sc2c1 (centres undefined)	i	i	i	14.7µM	i	i
CCc1c(O)nc(SCC(=O)N2CCOCC2)n(-c2ccccc2)c1=O	i	i	i	i	nt	i
Cc1ccc(S(=O)(=O)c2nc(S(C)(=O)=O)sc2N2CCC3(CC2)OCCO3)cc1	i	i	i	?	?	i
C/C(N)=C(/C#N)C(=O)CSc1ccc2c(c1)OCCO2	i	i	47.8	i	i	97.9
Cc1ccc(S(=O)(=O)NCC(=O)NCC(=O)OCC(=O)N2CC(=O)Nc3ccccc32)cc1C	i	nt	i	i	i	i
O=C(N/C(=C/c1ccc(F)cc1)C(=O)N1CCCCC1)c1ccco1	nt	i	i	i	i	i
CSCCC(NC(=O)c1ccccc1Cl)C(=O)NCC(c1ccco1)N1CCCCC1 (centres undefined)	nt	nt	nt	15µM	7.4µM	nt
O=S(=O)(Nc1ccc(N=Nc2ccc(O)c3ccccc23)cc1)c1ccccc1	?	?	i	2.33µM	5.22µM	i
